Structures are written as SMILES. Compounds without any hit were thinned out: in the full panel of roughly 83,000, 20% have a hit.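 Assay: single dose, 48 h. Readout: percent growth (0 = no net growth; negative = cell death). Active: <10.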 A number with no mark means an inactive call. The source made the active and inactive calls.

Test systems include NCI-H23 lung; NCI-H226 lung; NCI-H322M lung; HOP-62 NSCLC; NCI-H460 lung; HOP-92 NSCLC; NCI-H522 lung; A549/ATCC NSCLC; 786-0 renal; COLO 205 colon; DU-145 prostate; K-562 leukemia; MALME-3M melanoma; MDA-MB-231 breast; RXF 393 renal; SF-268 CNS; SF-295 CNS; SF-539 CNS; UACC-257 melanoma; M14 melanoma.
Assay in all cases: NCI-60 one-dose screen, 48 h (100 = growth as untreated, 0 = no growth, -100 = all killed)
Common to all, as to settings: 10 µM unless noted

On to `COc1ccc2[nH]c(O)c(N=Nc3nc(-c4ccc(Cl)cc4)cs3)c2c1`, for which the growth in the test with NCI-H23 lung is -33.7% (active); with NCI-H226 lung it was -54.3% (active); with NCI-H322M lung, 12.8%; with HOP-62 NSCLC, -26.6% (active); with NCI-H460 lung, -31.4% (active); in the test on HOP-92 NSCLC, -38.8% (active). The growth was -26.4% (active) in the test on NCI-H522 lung; -60.8% (active) with A549/ATCC NSCLC; -86.6% (active) with 786-0 renal; -76.9% (active) in the test on COLO 205 colon; 4.95% (active) with DU-145 prostate; 12.1% in the test with K-562 leukemia. For the same compound, the growth is -63.5% (active) in the test on MALME-3M melanoma; 17.6% with MDA-MB-231 breast; -90% (active) with RXF 393 renal; -9.32% (active) with SF-268 CNS; -46% (active) with SF-295 CNS; -60.5% (active) in the test on SF-539 CNS. The growth is 9.82% (active) in the test on UACC-257 melanoma and -9.9% (active) in the test on M14 melanoma.
Turning to `CN(C)CCCNC(=S)Nc1ccc(/C=C/c2ccc(Cl)cc2)cc1`, the growth in the test with NCI-H23 lung was -89.2% (active); with NCI-H226 lung it was -20.2% (active); in the test with NCI-H322M lung, -95% (active); in the test on HOP-62 NSCLC, -50.8% (active); in the test with NCI-H460 lung, -35.8% (active); in the test with HOP-92 NSCLC, -53.3% (active). For the same compound, the growth is -51.9% (active) in the test on NCI-H522 lung; -36% (active) in the test on A549/ATCC NSCLC; -37.4% (active) in the test with 786-0 renal; -58% (active) in the test with COLO 205 colon; -61.8% (active) in the test with DU-145 prostate; 4.54% (active) in the test on K-562 leukemia. Also, the growth in the test with MALME-3M melanoma was -95% (active); in the test with MDA-MB-231 breast, -100% (active); in the test on RXF 393 renal it was -25.8% (active); with SF-268 CNS it was 0.261% (active); with SF-295 CNS, -51.7% (active); with SF-539 CNS, -68.6% (active). Also, the growth in the test on UACC-257 melanoma is -79.9% (active); in the test on M14 melanoma, -63.5% (active).
Consider `CN1CCc2c(sc3ncnc(N/N=C/c4cccc(Cl)c4Cl)c23)C1`, for which the growth with NCI-H23 lung is -6.68% (active); in the test on NCI-H226 lung, 134%; in the test with NCI-H322M lung, 77.3%; in the test with HOP-62 NSCLC it was -38.2% (active); in the test with NCI-H460 lung, -71.1% (active); in the test with HOP-92 NSCLC, 58.4%. For the same compound, the growth in the test with NCI-H522 lung is 68.8%; with A549/ATCC NSCLC, -70.1% (active); in the test with 786-0 renal, -16.1% (active); in the test with COLO 205 colon it was -80.3% (active); with DU-145 prostate, -5.42% (active); with K-562 leukemia, -7.35% (active). The growth in the test with MALME-3M melanoma is 87.5%; with MDA-MB-231 breast, -43.4% (active); with RXF 393 renal, 27.3%; in the test on SF-268 CNS it was 43.1%; in the test with SF-295 CNS, -72.5% (active); in the test on SF-539 CNS, -91.8% (active). Moreover, the growth in the test with UACC-257 melanoma is 76.5%; with M14 melanoma it was 64.5%.
With `Cc1ccc(C(=O)Nc2cc(-n3ccnc3C)cc(C(F)(F)F)c2)cc1C#Cc1cnc2cccnn12`, the growth was -26.1% (active) in the test with NCI-H23 lung; -33.1% (active) in the test with NCI-H226 lung; 21% with NCI-H322M lung; -7.58% (active) in the test on HOP-62 NSCLC; 5.86% (active) with NCI-H460 lung; -31.5% (active) with HOP-92 NSCLC. The growth with NCI-H522 lung was -29.1% (active); with A549/ATCC NSCLC it was 11.3%; in the test with 786-0 renal, 6.68% (active); with COLO 205 colon, -19.9% (active); in the test on DU-145 prostate, 18.6%; in the test with K-562 leukemia it was -3.69% (active). Further, the growth with MALME-3M melanoma is -35.6% (active); with MDA-MB-231 breast, -37.5% (active); in the test on RXF 393 renal it was -54.6% (active); with SF-268 CNS, 25.7%; in the test on SF-295 CNS, -60.9% (active); in the test on SF-539 CNS, -81.8% (active). For the same compound, the growth in the test on UACC-257 melanoma is 3.43% (active); in the test with M14 melanoma, -20% (active).
For the compound `COC(=O)c1cc(C(=O)CBr)n2c1ccc1c3ccccc3ccc12`, the growth with NCI-H23 lung is 51.4%; in the test with NCI-H226 lung, 53.4%; with NCI-H322M lung, 82.8%; in the test on HOP-62 NSCLC, 48.9%; in the test with NCI-H460 lung, 39.4%; with HOP-92 NSCLC, 53.2%. Besides, the growth is 59.1% in the test with NCI-H522 lung; 31.3% with A549/ATCC NSCLC; 52.1% in the test with 786-0 renal; 38.7% in the test with COLO 205 colon; 69.3% with DU-145 prostate; 43% in the test on K-562 leukemia. The growth is 51.2% in the test on MALME-3M melanoma; 69.8% with MDA-MB-231 breast; 67% with RXF 393 renal; 74.7% with SF-268 CNS; 37.2% in the test with SF-295 CNS; 43.6% in the test with SF-539 CNS. Moreover, the growth is 82.6% with UACC-257 melanoma and 69.5% in the test on M14 melanoma.
Take `N#CC1=C(c2cccs2)Nc2c(c(-c3ccccc3)nn2-c2ccccc2)C12C(=O)Nc1ccc(Br)cc12` (stereo not given): the growth is 2.18% (active) in the test with NCI-H23 lung; 13% in the test on NCI-H226 lung; 26.9% in the test on NCI-H322M lung; -75.2% (active) with HOP-62 NSCLC; -46.7% (active) in the test with NCI-H460 lung; -24.7% (active) in the test with HOP-92 NSCLC. For the same compound, the growth with NCI-H522 lung is -12.4% (active); with A549/ATCC NSCLC, -9.72% (active); with 786-0 renal, -22.7% (active); with COLO 205 colon it was -83% (active); in the test with DU-145 prostate it was 31.5%; in the test on K-562 leukemia, 2.75% (active). The growth is -18.7% (active) in the test on MALME-3M melanoma; -34% (active) in the test on MDA-MB-231 breast; -39.7% (active) in the test on RXF 393 renal; 15.7% in the test on SF-268 CNS; -37.3% (active) in the test on SF-295 CNS; -62.4% (active) in the test with SF-539 CNS. The values for the growth with UACC-257 melanoma and with M14 melanoma were 35.8% and -72.1% (active), respectively.
For `COc1ccc(S(=O)(=O)Nc2ccc(-c3ccc4c(c3)NC(=O)/C4=C\c3ccc[nH]3)cc2)cc1OC`, the growth was -25.1% (active) in the test on NCI-H23 lung; -37.8% (active) with NCI-H226 lung; 31.6% in the test on NCI-H322M lung; 0.497% (active) in the test on HOP-62 NSCLC; -52.5% (active) with NCI-H460 lung; 5.85% (active) with HOP-92 NSCLC. For the same compound, the growth in the test with NCI-H522 lung is 2.96% (active); in the test on A549/ATCC NSCLC, -25.8% (active); in the test with 786-0 renal, -9.09% (active); with COLO 205 colon it was 39.8%; in the test with DU-145 prostate it was 10.4%; with K-562 leukemia, 28.7%. Moreover, the growth was -16.2% (active) in the test with MALME-3M melanoma; -46.1% (active) in the test with MDA-MB-231 breast; -23% (active) with RXF 393 renal; 65% with SF-268 CNS; 56.1% with SF-295 CNS; -46.5% (active) in the test with SF-539 CNS. In addition, the growth was -10.7% (active) in the test on UACC-257 melanoma and 0.851% (active) with M14 melanoma.
`CN(C)c1nc(NCCNS(=O)(=O)c2ccc(C3=Nc4c(N)nc(N)nc4NC(c4ccc(C(F)(F)F)cc4)C3)cc2)nc(N2CCOCC2)n1` (stereo not given): the growth was 74% with NCI-H23 lung; 54.1% with NCI-H226 lung; 84.2% in the test on NCI-H322M lung; 51.8% in the test with HOP-62 NSCLC; 35.6% with NCI-H460 lung; -17% (active) in the test on HOP-92 NSCLC. Moreover, the growth with NCI-H522 lung was 35%; with A549/ATCC NSCLC, 40.2%; in the test with 786-0 renal it was 20.2%; in the test on COLO 205 colon, -14.2% (active); with DU-145 prostate, 61.8%; with K-562 leukemia, 9.12% (active). Moreover, the growth in the test on MALME-3M melanoma is 60.3%; in the test on MDA-MB-231 breast it was 38.5%; in the test with RXF 393 renal, 16.6%; in the test with SF-268 CNS, 38.6%; in the test with SF-295 CNS, 45.5%; in the test with SF-539 CNS, 34.3%. In addition, the results for the growth with UACC-257 melanoma and in the test on M14 melanoma were 52.9% and 28%, respectively.
